Out of some 330,000 compounds screened, about 4,900 (1.5%) were called active. This excerpt belongs to a sample that is enriched for actives. Values without a mark were called inactive.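 The calls were made as follows: active = inhibition above the mean inhibition across the screen plus 3 SD (cut at about 25% in these data); inactive = the rest.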

Chain of Platelet-activating factor acetylhydrolase (Homo sapiens) (Q13093 whole entry, looked up): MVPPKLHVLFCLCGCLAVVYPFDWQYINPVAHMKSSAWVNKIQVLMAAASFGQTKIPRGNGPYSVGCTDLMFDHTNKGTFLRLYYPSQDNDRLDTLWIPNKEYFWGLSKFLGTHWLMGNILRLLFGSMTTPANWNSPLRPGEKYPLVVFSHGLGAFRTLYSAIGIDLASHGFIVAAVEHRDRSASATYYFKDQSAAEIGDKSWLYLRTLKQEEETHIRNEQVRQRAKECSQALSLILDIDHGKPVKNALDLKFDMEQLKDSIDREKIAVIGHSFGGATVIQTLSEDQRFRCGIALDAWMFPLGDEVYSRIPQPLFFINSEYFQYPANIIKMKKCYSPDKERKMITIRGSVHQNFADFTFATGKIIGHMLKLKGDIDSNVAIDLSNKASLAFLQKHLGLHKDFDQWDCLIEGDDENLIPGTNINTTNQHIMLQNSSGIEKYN

The test concerns the target Platelet-activating factor acetylhydrolase (Homo sapiens) (UniProt Q13093). Briefly: pPAFAH enzyme inhibitors, primary screen, biochemical, fluorescence polarization, human (AID 463082).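 Also: inhibitors block binding of the rhodamine activity-based probe so polarization drops; 0% = enzyme with DMSO and 100% = wells lacking pPAFAH.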 Particulars: recombinant pPAFAH, FP-rhodamine probe fluorescence polarization; at 3.39 µM; stronger effect = higher value.
Regarding `O=c1[nH]c(CN2CC=C(c3ccccc3)CC2)nc2scc(-c3cccs3)c12`, the inhibition is 8.85%.
Next, `O=C(COC(=O)Cc1ccccc1)Nc1ccc(F)cc1`: 23.1%.
As for `Cc1nn(-c2ccccc2)c(C)c1NC(=O)COC(=O)Cc1ccccc1`, the inhibition is 46.5% (active).
`CN1CCN(Cc2ccc(OC(F)(F)F)cc2)CC1`: the inhibition is -4.99%.
The same measure for `CN(C)c1ccc(/C=C2\CC3C4CC=C5CC(O)CCC5(C)C4CCC3(C)C2=O)cc1` (stereo not given): 3.94%; for `NCCc1ccc(S(=O)(=O)F)cc1`: 59.5% (active).
Next, `CSc1nc2ccc(C)cc2c(=O)n1-c1cccnc1`: -1.83%; `COc1ccc(CN2C(=O)NC(=O)/C(=C\c3ccc(OC)c(OC)c3OC)C2=O)cc1`: 2.22%.
The same measure for `O=C1CC(=O)N(Cc2ccccc2)C(=O)N1CCCCCCN1C(=O)CC(=O)N(Cc2ccccc2)C1=O`: 41.3% (active); for `CC(C)(C)c1ccc(CN2C(=O)CN=C(c3ccccc3)c3ccccc32)cc1`: -2.71%; for `COc1cccc(N2C(=O)NC(=O)/C(=C\c3cn(C)c4ccccc34)C2=O)c1`: 0.95%.
With `COC(=O)C1=C(c2cc3ccccc3s2)C[C@@H]2CC[C@H]1N2C(=O)NC(C)C`, the inhibition is 4.37%.
Next, `O=[N+]([O-])c1ccc(C2C3C(c4ccccc4)=NC4(CCCCC4)N32)cc1` (stereo not given): 6.5%; `O=C(CN1CCCC1=O)NCCc1ccccc1`: 6.04%.
Next, `Cn1cc(C(=O)OCC(=O)N2CCCC2)c2ccccc21`: -2.21%.
`Cc1ccccc1N1C(=O)NC(=O)/C(=C\c2cc(C)n(C)c2C)C1=O`: the inhibition was -0.82%.
The same measure for `COc1ccc(N2C(=O)/C(=C/c3ccco3)C(=O)NC2=S)cc1`: 39.7% (active); for `Cc1ccccc1NC(=O)COC(=O)c1cc(C)n(C2CC2)c1C`: 3.84%; for `COC(=O)C1=C(c2ccc(C(C)=O)cc2)C[C@@H]2CC[C@H]1N2C(=O)NCCNC(C)=O`: 3.68%.
The same measure for `COc1cccc(C(=O)N2C[C@H]3C[C@@H](C2)c2cccc(=O)n2C3)c1`: 3.04%; for `COc1ccccc1NC(=O)N1C[C@@H]2C[C@@H](C1)c1cccc(=O)n1C2`: 5.55%; for `O=C1NC(=O)N(c2ccccc2)C(=O)/C1=C/c1ccc([N+](=O)[O-])s1`: 58% (active).
Next, `C/C(=N/O)c1ccc2ccc3ccccc3c2c1`: 1.83%; `C=Cn1ccnc1P(=S)(c1cc(N(CC)CC)ns1)c1nccn1C=C`: -4.36%; `CCOC(=O)C1CN(C)CCC1=O` (stereo not given): 4.48%.

Values taken from PubChem BioAssay AID463082 (The Scripps Research Institute Molecular Screening Center, 2010).
